Test results from the supplement of paper PMC9694430.

What was measured:
Assay in all cases: thermal shift delta Tm vs DMSO control; higher = stronger stabilization (binding)
Conditions in all cases: 12.5 µM; protein concentration 2 µM
LOC_OS01G57100-cb003 = test system: LOC_OS01G57100-cb003
Summary of the method: (§1)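 Compounds dissolved in DMSO were added to purified rice kinase domain constructs, which had been expressed in E. coli, for differential scanning fluorimetry. Each well held 19.5 μl of 2 μM kinase in 100 mM potassium phosphate pH 7.5, 150 mM NaCl, 10% glycerol and 5 × SYPRO Orange. Fluorescence was followed from 25°C to 95°C at a rate of 0.05°C/s. Shifts in Boltzmann-fitted melting temperature are triplicate means relative to DMSO-only protein.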

LOC_OS01G60330-cb001 = test system: LOC_OS01G60330-cb001
Summary of the method: as §1

LOC_OS01G60700-cb002 = test system: LOC_OS01G60700-cb002
Summary of the method: as §1

LOC_OS01G63280-cb003 = test system: LOC_OS01G63280-cb003
Summary of the method: as §1

LOC_OS01G67340-cb003 = test system: LOC_OS01G67340-cb003
Summary of the method: as §1

LOC_OS01G70970-cb002 = test system: LOC_OS01G70970-cb002
Summary of the method: as §1

LOC_OS02G07810-cb001 = test system: LOC_OS02G07810-cb001
Summary of the method: as §1

LOC_OS02G08530-cb003 = test system: LOC_OS02G08530-cb003
Summary of the method: as §1

LOC_OS02G14120-cb001 = test system: LOC_OS02G14120-cb001
Summary of the method: as §1

LOC_OS02G17970-cb001 = test system: LOC_OS02G17970-cb001
Summary of the method: as §1

| Structure (SMILES) | thermal shift delta Tm (LOC_OS01G57100-cb003) [°C] | thermal shift delta Tm (LOC_OS01G60330-cb001) [°C] | thermal shift delta Tm (LOC_OS01G60700-cb002) [°C] | thermal shift delta Tm (LOC_OS01G63280-cb003) [°C] | thermal shift delta Tm (LOC_OS01G67340-cb003) [°C] | thermal shift delta Tm (LOC_OS01G70970-cb002) [°C] | thermal shift delta Tm (LOC_OS02G07810-cb001) [°C] | thermal shift delta Tm (LOC_OS02G08530-cb003) [°C] | thermal shift delta Tm (LOC_OS02G14120-cb001) [°C] | thermal shift delta Tm (LOC_OS02G17970-cb001) [°C] |
| --- | --- | --- | --- | --- | --- | --- | --- | --- | --- | --- |
| NC1(c2ccc(-c3nc4ccn5c(=O)[nH]nc5c4cc3-c3ccccc3)cc2)CCC1 | -0.32 | 1.3 | 1.21 | -0.33 | -0.9 | 0.31 | 0.4 | 0.46 | -0.05 | 1.42 |
| C[C@@H](NC(=O)c1ncnc(N)c1Cl)c1ncc(C(=O)Nc2cc(C(F)(F)F)c(Cl)cn2)s1 | 0.35 | 1.01 | 1.42 | 1.75 | 0.42 | 0.8 | 0.35 | 0.67 | 0.58 | 0.7 |
| Cn1cc(/C=C2\C(=O)Nc3cccnc32)c2ccccc21 | 1.08 | 12.1 | 1.27 | 0.58 | 2.54 | 4.16 | 1.32 | 4.2 | 3.15 | 1.08 |
| COc1cc2/c(=N/c3ccc(Br)cc3F)nc[nH]c2cc1OCC1CCN(C)CC1 [Vandetanib (ZD6474)] | 0.28 | 0.67 | 1.17 | 0.47 | 1.64 | 0.33 | 0.65 | 2.65 | 10.4 | 0.76 |
| C=CC(=O)N1CCC[C@@H](n2nc(-c3ccc(Oc4ccccc4)cc3)c3c(N)ncnc32)C1 | 1.42 | 1.09 | 0.54 | 3.76 | -0.23 | 1.12 | 0.96 | 1.16 | 0.34 | 0.6 |
| C=CC(=O)Nc1cccc(Oc2nc(Nc3ccc(N4CCN(C)CC4)cc3OC)ncc2Cl)c1 | -0.16 | 0.75 | 0.6 | 0.05 | -0.81 | 0.44 | 0.62 | 1.23 | 0.27 | 0.24 |
| CN1CC[C@H](c2c(O)cc(O)c3c(=O)cc(-c4ccccc4Cl)oc23)[C@H](O)C1 [Flavopiridol (Alvocidib)] | 0.96 | 0.94 | 0.39 | 0.37 | -0.01 | 1.4 | 0.63 | 1.53 | 1.28 | -0.3 |
| Cc1cc(Nc2nc(N[C@@H](C)c3ccc(F)cc3)c(C#N)cc2F)n[nH]1 | 0.56 | 7.34 | 0.15 | 0.61 | -0.08 | 1.7 | 0.48 | 1.49 | 7.95 | 0.2 |
| Cn1cc(-c2ccc3ncc(Cc4ccc5ncccc5c4)n3n2)cn1 | 0.9 | 1.91 | 0.96 | 0.15 | 0.76 | 0.25 | 1.07 | 1.43 | 2.22 | 0.32 |
| Nc1cccc(S(=O)(=O)N2CCCN(S(=O)(=O)c3ccc4c(c3)OCCO4)CC2)c1 | 0.46 | 0.53 | 0.59 | -0.02 | 0.27 | 0.17 | 0.54 | 0.32 | 0.21 | 0.7 |
| CC(C)(CO)n1cc(C(=O)c2cncc(NC(=O)Cc3ccc(Cl)cn3)c2)c2cnc(N)nc21 | 0.95 | 0.35 | 0.16 | 0.14 | 0.19 | 0.28 | -0.84 | 0.77 | 3.51 | 0.53 |
| CCCNC(=O)c1cn2ncnc(Nc3cc(C(=O)NC4CC4)ccc3C)c2c1C | 0.66 | 0.41 | 0.99 | 0.33 | 0.18 | 0.12 | 0.08 | 0.8 | 0.54 | -0.21 |
| COc1cc2ncnc(Nc3ccc(F)c(Cl)c3)c2cc1OCCCN1CCOCC1 [Gefitinib (ZD1839)] | 0.37 | 0.16 | 1.04 | 0.4 | -0.59 | 0.28 | 0.77 | 0.6 | 4.78 | 0.15 |
| Oc1cc(CNC(=S)/C=C/c2cc(O)c(O)c(Br)c2)cc(O)c1O | 7.83 | 17.7 | -0.76 | 20 | 0.53 | 0.97 | 4.09 | -1.06 | -0.83 | 7.15 |
| N#Cc1c(Oc2ccc(F)c(NC(=O)Cc3cccc(C(F)(F)F)c3)c2)ccc2nc(NC(=O)C3CC3)sc12 | 2.29 | 1.23 | 1.86 | 0.73 | 0.52 | 0.34 | 0.79 | 0.98 | 0.68 | 0.88 |
| Cc1n[nH]c2ncc(C(=O)N3CCC[C@H]3c3ccc(Cl)cc3)cc12 | 0.92 | 0.11 | 0.24 | 0.09 | 0.25 | 0.34 | -0.7 | 1.34 | 1.35 | 0.38 |
| Cc1[nH]nc2ccc(-c3cncc(OC[C@@H](N)Cc4ccccc4)c3)cc12 | 1.88 | 0.68 | 1.01 | 0.26 | 1.12 | 0.36 | 1.05 | 2.68 | 3.18 | 0.41 |
| COc1cc(OC)cc(-c2cc3cnc(N)nc3nc2NC(=O)NC(C)(C)C)c1 | 1.18 | 0.3 | 0.16 | 0.24 | -0.11 | 0.35 | -0.88 | 0.52 | 0.72 | -0.49 |
| OC1CCC(Oc2cccc3cnc(Nc4ccc5nc[nH]c5c4)nc23)CC1 (stereo not given) | 1.84 | 13.9 | -0.02 | 4.52 | 5.84 | 8.36 | -0.24 | 4.55 | 11.4 | 0.06 |
| CC[C@@H]1C(=O)N(C)c2cnc(Nc3ccc(C(=O)N[C@H]4CC[C@H](N5CCN(CC6CC6)CC5)CC4)cc3OC)nc2N1C(C)C [Volasertib (BI 6727)] | 1.58 | 2.49 | 0.62 | 0.08 | 1.23 | 0.17 | 0.23 | 1.87 | -0.05 | 0.41 |
